Data reported in the antibiotic and cytotoxicity screens of Wong et al. (2023).
Among all 39,000 compounds or so, about 3,300 (8.5%) were called active. This excerpt belongs to a sample that is enriched for actives.

These compounds were tested on HepG2 (assay: cytotoxicity call (relative viability < 0.9)). Conditions: 10 µM.
For `C[C@@H]1CCCCO[C@H](CN(C)S(=O)(=O)c2ccc(F)cc2)[C@H](C)CN([C@H](C)CO)C(=O)c2cc(NS(=O)(=O)c3ccc(Cl)cc3)ccc2O1`, the cytotoxicity call was “inactive”.
`CCC(=O)N1C[C@]2(C1)CN([C@H](CO)c1c2c2ccc(cc2n1C)OC)C(=O)CN1CCOCC1` was tested, and the cytotoxicity call was “inactive”.
In the case of `C[C@H]1CN([C@@H](C)CO)S(=O)(=O)c2ccc(C#CC3(O)CCCC3)cc2O[C@@H]1CN(C)C(=O)Nc1ccccc1`, the cytotoxicity call is reported as “inactive”.
With `CC1=CC(=O)C2=C(C)CCC3C(C)C(=O)OC3C12` (configuration not stated) the cytotoxicity call was “inactive”.
In the case of `C[C@@H]1CN([C@@H](C)CO)C(=O)c2cccc(NC(=O)c3ccc(-c4nccs4)cc3)c2O[C@@H]1CN(C)C(=O)Nc1ccc2c(c1)OCO2`, the cytotoxicity call is reported as “inactive”.
For `COc1ccc(S(=O)(=O)N2C[C@@H](O)COC[C@H]3O[C@H](CC(=O)N[C@H]4CCN(Cc5ccccc5)C4)CC[C@@H]32)cc1`, the cytotoxicity call was “inactive”.
`C[C@H](CO)N1C[C@H](C)[C@@H](CN(C)S(=O)(=O)c2cn(C)cn2)Oc2ncc(C#CCN(C)C)cc2C1=O` was tested, and the cytotoxicity call was “inactive”.
`O=C(C[C@H]1CC[C@H]2[C@@H](COC[C@H](O)CN2S(=O)(=O)c2ccc(Cl)cc2)O1)N[C@@H]1CCN(Cc2ccccc2)C1` was tested, and the cytotoxicity call was “inactive”.
`CN(C)CCCNC(=O)C[C@@H]1CC[C@@H]2[C@@H](COc3ccc(NS(C)(=O)=O)cc3C(=O)N2C)O1` was tested, and the cytotoxicity call was “inactive”.
With `COc1ccc(-c2coc3c(O)c(O)c(OC)cc3c2=O)cc1` the cytotoxicity call was “active”.
For `C[C@@H]1CN([C@H](C)CO)C(=O)c2cccc(NC(=O)c3ccc(-c4nccs4)cc3)c2O[C@@H]1CN(C)CC1CCCCC1`, the cytotoxicity call was “inactive”.
For `COc1ccc(C#Cc2ccc3c(c2)[C@]2(C(=O)N3)[C@H](C(=O)O)[C@H]3C(=O)O[C@H](c4ccccc4)[C@H](c4ccccc4)N3[C@@H]2c2ccccc2OCCO)cc1`, the cytotoxicity call was “inactive”.
For `CC(C)NC(=O)N(C)C[C@@H]1Oc2ccc(NC(=O)Nc3ccc4c(c3)OCO4)cc2C(=O)N([C@H](C)CO)C[C@@H]1C`, the cytotoxicity call was “inactive”.
`O=C(C[C@@H]1CC[C@@H](NC(=O)CN2CCOCC2)[C@H](CO)O1)NCCc1ccncc1` was tested, and the cytotoxicity call was “inactive”.
`CCCN(C)C[C@@H]1Oc2cc(C#Cc3ccccc3OC)ccc2S(=O)(=O)N([C@@H](C)CO)C[C@@H]1C` was tested, and the cytotoxicity call was “inactive”.
For `C[C@@H]1CCCCO[C@H](CN(C)Cc2ccc3c(c2)OCO3)[C@H](C)CN([C@H](C)CO)C(=O)c2cc(NC(=O)Nc3ccc(C(F)(F)F)cc3)ccc2O1`, the cytotoxicity call was “active”.
In the case of `C[C@H]1CCCCO[C@@H](CN(C)C(=O)NC2CCCCC2)[C@@H](C)CN([C@@H](C)CO)C(=O)c2cc(NC(=O)Cc3ccccc3)ccc2O1`, the cytotoxicity call is reported as “inactive”.
For `CC(C)NC(=O)Nc1cccc2c1O[C@H](CN(C)Cc1ccc(Oc3ccccc3)cc1)[C@@H](C)CN([C@H](C)CO)C2=O`, the cytotoxicity call was “inactive”.
With `C[C@@H]1CCCCO[C@H](CN(C)C(=O)Nc2ccc(F)cc2)[C@@H](C)CN([C@H](C)CO)C(=O)c2cc(NS(=O)(=O)c3ccc(Cl)cc3)ccc2O1` the cytotoxicity call was “inactive”.
For `C[C@H]1CN([C@@H](C)CO)C(=O)Cc2cc(NC(=O)Cc3ccccc3)ccc2O[C@@H]1CN(C)Cc1ccc(C(F)(F)F)cc1`, the cytotoxicity call was “inactive”.
`CO[C@H]1/C=C\C=C(/C)C(=O)NC2=CC(=O)C=C(C2=O)[C@H](OC)[C@@H](C)C[C@H](OC)[C@H](O)[C@@H](C)/C=C(\C)[C@@H]1OC(N)=O` was tested, and the cytotoxicity call was “inactive”.
For `C[C@H](CO)N1C[C@H](C)[C@H](CN(C)Cc2ccc(C(F)(F)F)cc2)Oc2ccc(NC(=O)C3CCCCC3)cc2CC1=O`, the cytotoxicity call was “inactive”.
With `CC(C)NC(=O)N(C)C[C@@H]1Oc2cc(C#Cc3cccc(F)c3)ccc2S(=O)(=O)N([C@@H](C)CO)C[C@@H]1C` the cytotoxicity call was “inactive”.
With `COc1ccc(C#Cc2ccc3c(c2)[C@H]2[C@H](CCN2C(=O)Nc2ccc(C(F)(F)F)cc2)[C@H](CO)N3C)cc1` the cytotoxicity call was “inactive”.
With `Cc1ccc(S(=O)(=O)Nc2ccc3c(c2)C(=O)N([C@@H](C)CO)C[C@H](C)[C@@H](CN(C)S(=O)(=O)c2ccc(F)cc2)O3)cc1` the cytotoxicity call was “inactive”.
With `COc1cccc(S(=O)(=O)Nc2ccc3c(c2)C(=O)N(C)C[C@H](OC)[C@@H](C)CN(C(=O)Cc2cccnc2)[C@@H](C)CO3)c1` the cytotoxicity call was “inactive”.
For `COc1ccc(NC(=O)Nc2ccc3c(c2)C(=O)N([C@@H](C)CO)C[C@@H](C)[C@H](CN(C)CC2CCCCC2)OCCCC[C@H](C)O3)cc1`, the cytotoxicity call was “inactive”.
In the case of `C[C@@H]1CN([C@@H](C)CO)C(=O)Cc2cc(NC(=O)Nc3ccc(F)cc3)ccc2O[C@H]1CN(C)Cc1ccc(-c2ccccc2)cc1`, the cytotoxicity call is reported as “active”.
`C[C@H]1CN([C@@H](C)CO)C(=O)Cc2cc(NS(C)(=O)=O)ccc2O[C@@H]1CN(C)Cc1ccc(C(F)(F)F)cc1` was tested, and the cytotoxicity call was “inactive”.
For `CO[C@@H]1CN(C)C(=O)c2cc(NS(=O)(=O)c3ccccc3)ccc2OC[C@H](C)N(C(=O)NC(C)C)C[C@H]1C`, the cytotoxicity call was “inactive”.
In the case of `C[C@H](CO)N1C[C@H](C)[C@H](CN(C)S(=O)(=O)c2cn(C)cn2)Oc2ccc(NC(=O)Nc3ccccc3)cc2CC1=O`, the cytotoxicity call is reported as “active”.
With `C[C@@H]1CN([C@@H](C)CO[Si](C)(C)C(C)(C)C)C(=O)c2cc(NC(=O)Nc3ccccc3)ccc2O[C@@H](C)CCCCO[C@H]1CN(C)S(=O)(=O)c1ccc(F)cc1` the cytotoxicity call was “active”.
With `CCCNC(=O)N1C[C@H]2[C@@H](c3ccccc31)[C@H](CO)N2C(=O)CN1CCOCC1` the cytotoxicity call was “inactive”.
In the case of `COC1=C(OC)C(=O)C(CCCCCCCCCC[P+](c2ccccc2)(c2ccccc2)c2ccccc2)=C(C)C1=O`, the cytotoxicity call is reported as “active”.
`CN(CC(=O)Nc1cccc(S(=O)(=O)N2CCOCC2)c1)CC(=O)Nc1ccc(Cl)c(C(F)(F)F)c1` was tested, and the cytotoxicity call was “inactive”.
`C[C@H](CO)N1C[C@H](C)[C@@H](CN(C)S(=O)(=O)c2cn(C)cn2)Oc2ccc(NC(=O)Cn3cnnn3)cc2CC1=O` was tested, and the cytotoxicity call was “inactive”.
In the case of `C[C@H]1CN([C@@H](C)CO)C(=O)Cc2cc(NC(=O)Cc3cn(C)c4ccccc34)ccc2O[C@H]1CN(C)Cc1ccc(Oc2ccccc2)cc1`, the cytotoxicity call is reported as “active”.
`C[C@H](CO)N1C[C@H](C)[C@H](CN(C)S(C)(=O)=O)Oc2c(cccc2N(C)C)C1=O` was tested, and the cytotoxicity call was “inactive”.
For `C[C@@H]1CN([C@H](C)CO)C(=O)c2cc(NS(=O)(=O)c3ccc(F)cc3)ccc2O[C@H]1CN(C)CC1CC1`, the cytotoxicity call was “inactive”.
With `C[C@@H]1CN([C@@H](C)CO)C(=O)CCCn2cc(nn2)CO[C@@H]1CN(C)S(=O)(=O)c1ccc(-n2cccn2)cc1` the cytotoxicity call was “inactive”.
In the case of `C=CCOC(=O)[C@H]1[C@@H]2C(=O)O[C@@H](c3ccccc3)[C@@H](c3ccccc3)N2[C@@H](c2ccc(OCCOC(=O)[C@H]3C[C@H]4C(=O)N[C@@H](CC(C)C)C(=O)N4[C@H]3c3ccc(O)cc3)cc2)[C@]12C(=O)Nc1ccccc12`, the cytotoxicity call is reported as “inactive”.
For `O=C(CCCCCCC(=O)Nc1ccc([C@@H]2O[C@H](CSc3nc(-c4ccccc4)c(-c4ccccc4)o3)C[C@H](c3ccccc3)O2)cc1)NO`, the cytotoxicity call was “inactive”.
`COCC(=O)N1C[C@H](C)[C@H](OC)CN(C)C(=O)c2cc(NC(=O)Nc3ccccc3)ccc2OC[C@H]1C` was tested, and the cytotoxicity call was “inactive”.
`CC(C)NC(=O)N(C)C[C@@H]1Oc2c(NS(=O)(=O)c3ccccc3)cccc2C(=O)N([C@@H](C)CO)C[C@@H]1C` was tested, and the cytotoxicity call was “inactive”.
`CCOC(=O)c1c(C)cc(O)cc1O` was tested, and the cytotoxicity call was “inactive”.
For `C[C@@H]1CCCCO[C@@H](CN(C)Cc2ccc(Cl)c(Cl)c2)[C@@H](C)CN([C@@H](C)CO)C(=O)c2cc(NC(=O)C3CCCCC3)ccc2O1`, the cytotoxicity call was “inactive”.
`Cc1ccc(S(=O)(=O)N(C)C[C@H]2OCCCC[C@@H](C)Oc3ccc(NC(=O)Nc4ccc(F)cc4)cc3C(=O)N([C@@H](C)CO)C[C@@H]2C)cc1` was tested, and the cytotoxicity call was “inactive”.
In the case of `Cc1noc(C)c1NC(=O)Nc1cccc2c1O[C@H](CN(C)C(=O)Nc1cccc3ccccc13)[C@H](C)CN([C@H](C)CO)C2=O`, the cytotoxicity call is reported as “inactive”.
`C[C@@H]1CCCCO[C@@H](CN(C)C(=O)Cc2ccccc2)[C@H](C)CN([C@H](C)CO)C(=O)c2cc(NC(=O)NC3CCCCC3)ccc2O1` was tested, and the cytotoxicity call was “active”.
In the case of `C[C@@H]1CN([C@@H](C)CO)C(=O)c2c(c3ccccc3n2C)-c2ccccc2CO[C@@H]1CN(C)C(=O)Nc1ccccc1`, the cytotoxicity call is reported as “inactive”.
`C[C@H](CO)N1C[C@H](C)[C@H](CN(C)S(=O)(=O)c2ccc(F)cc2)Oc2ccc(NC(=O)c3ccncc3)cc2CC1=O` was tested, and the cytotoxicity call was “inactive”.
With `C[C@H]1CN([C@@H](C)CO)C(=O)Cc2cc(NC(=O)Nc3ccc(C(F)(F)F)cc3)ccc2O[C@@H]1CN(C)Cc1ccc(-c2ccccc2)cc1` the cytotoxicity call was “inactive”.
In the case of `CC(=O)[C@@]12C=CCC[C@@H]1C[C@@H](C(=O)Nc1c(C)cccc1Cl)N2C(=O)c1nc(C)oc1C(F)(F)F`, the cytotoxicity call is reported as “inactive”.
In the case of `Cc1ccc(S(=O)(=O)N2C[C@H](O)COC[C@@H]3O[C@@H](CC(=O)NCc4ccc5c(c4)OCO5)CC[C@H]32)cc1`, the cytotoxicity call is reported as “inactive”.
`CC(C)NC(=O)N(C)C[C@@H]1Oc2c(NC(=O)C3CCCCC3)cccc2C(=O)N([C@H](C)CO)C[C@H]1C` was tested, and the cytotoxicity call was “inactive”.
`C[C@@H]1CCCCO[C@H](CN(C)C(=O)Nc2ccccc2)[C@@H](C)CN([C@@H](C)CO)C(=O)c2cc(NS(=O)(=O)c3ccc(Cl)cc3)ccc2O1` was tested, and the cytotoxicity call was “active”.
With `Cc1ccc(S(=O)(=O)Nc2ccc3c(c2)C(=O)N([C@H](C)CO)C[C@H](C)[C@H](CN(C)C(=O)Nc2ccc(C(F)(F)F)cc2)OCCCC[C@H](C)O3)cc1` the cytotoxicity call was “active”.
For `O=C(C[C@@H]1C[C@@H]2c3cc(NC(=O)Nc4ccccc4F)ccc3O[C@@H]2[C@@H](CO)O1)NCc1ccc(Oc2ccccc2)cc1`, the cytotoxicity call was “active”.
`COc1ccc(S(=O)(=O)Nc2ccc3c(c2)C(=O)N([C@@H](C)CO)C[C@@H](C)[C@H](CN(C)CC2CCCCC2)OCCCC[C@H](C)O3)cc1` was tested, and the cytotoxicity call was “inactive”.
With `CCCN(C)C[C@H]1OCCCC[C@@H](C)Oc2ccc(NC(=O)Nc3c(C)noc3C)cc2C(=O)N([C@H](C)CO)C[C@@H]1C` the cytotoxicity call was “inactive”.
With `C[C@@H]1CN([C@@H](C)CO)C(=O)c2cc(NC(=O)Nc3ccc4c(c3)OCO4)ccc2O[C@@H](C)CCCCO[C@H]1CN(C)CC1CCCCC1` the cytotoxicity call was “active”.
`Cc1noc(C)c1S(=O)(=O)Nc1ccc2c(c1)CC(=O)N([C@H](C)CO)C[C@H](C)[C@@H](CN(C)Cc1ccccc1)O2` was tested, and the cytotoxicity call was “inactive”.
With `Cc1ccc(-c2nc(-c3ccc(Cl)cc3)cs2)cc1F` the cytotoxicity call was “inactive”.
With `C[C@@H]1CN([C@H](C)CO)C(=O)c2cc(NC(=O)NC3CCCCC3)ccc2O[C@H]1CN(C)Cc1ccc(C(F)(F)F)cc1` the cytotoxicity call was “inactive”.
`C[C@H]1CN([C@@H](C)CO)C(=O)Cc2cc(NC(=O)Nc3ccc4c(c3)OCO4)ccc2O[C@@H]1CN(C)Cc1ccc(Cl)c(Cl)c1` was tested, and the cytotoxicity call was “inactive”.
For `O=C(C1=C[C@H](c2csc3ccccc23)C[C@H](OCc2ccc(CO)cc2)O1)N1CCN(Cc2ccccc2)CC1`, the cytotoxicity call was “inactive”.
For `O=C(C[C@H]1CC[C@H]2[C@@H](COC[C@H](O)CN2S(=O)(=O)c2cccc(Cl)c2)O1)NCCCN1CCOCC1`, the cytotoxicity call was “inactive”.
